# According to the supplement of paper PMC12024424:
# Structures can show the parent of a compound that is named as a salt.
# System: Staphylococcus aureus Sa2 (MRSA, cystic fibrosis isolate)
# Assay: growth reduction vs untreated control (OD550); higher = stronger antibacterial activity
# Conditions: 0.1 mM; 24 h
# Method: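 Single-dose screen of the MedChem Express Drug Repurposing Library (0.1 mM, 1% DMSO) against planktonic MRSA S. aureus Sa2 (CF isolate) in TSB in 96-well plates, 37 °C aerobic, 24 h. Assays were run in triplicate and repeated twice.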
row,Structure (SMILES),growth reduction
1,CC(O)c1cc(C(=O)N[C@@H](C)Cn2ccc(-c3ccc(C#N)c(Cl)c3)n2)n[nH]1 (some centres not stated) [Darolutamide],100%
2,CC(C)(C)c1ccc(C(O)CCCN2CCC(C(O)(c3ccccc3)c3ccccc3)CC2)cc1 (configuration not stated) [Terfenadine],100%
3,COc1ccc(NS(=O)(=O)c2c(F)c(F)c(F)c(F)c2F)cc1F [Batabulin],95.5%
4,Clc1ccc(Nc2nnc(Cc3ccncc3)c3ccccc23)cc1 [Vatalanib (dihydrochloride)],100%
5,CC(=O)O[C@]1(C(C)=O)CC[C@H]2[C@@H]3C=C(C)C4=CC(=O)CC[C@]4(C)[C@H]3CC[C@@]21C [Megestrol acetate],100%
6,Clc1ccc(CSC(Cn2ccnc2)c2ccc(Cl)cc2Cl)cc1 (configuration not stated) [Sulconazole (nitrate)],93.4%
7,c1ccc(-c2ccc(C(c3ccccc3)n3ccnc3)cc2)cc1 (configuration not stated) [Bifonazole],100%
8,Cc1c(Cl)cccc1Nc1ccccc1C(=O)O [Tolfenamic Acid],100%
9,CN1CC[C@@H](NC(=O)Nc2ccc(C#N)cc2)C[C@@H]1c1nc2ccccc2[nH]1 [Glasdegib],100%
10,COc1cc(NS(C)(=O)=O)ccc1Nc1c2ccccc2nc2ccccc12 [Amsacrine (hydrochloride)],93.4%
11,CCCSc1nc(N[C@@H]2C[C@H]2c2ccc(F)c(F)c2)c2nnn([C@@H]3C[C@H](OCCO)[C@@H](O)[C@H]3O)c2n1 [Ticagrelor],100%
12,O=C(NCC12CC3CC(CC(C3)C1)C2)c1cc(CCCNCCCO)ccc1Cl [AZD9056 (hydrochloride)],100%
13,Cc1ccc(NC(=O)c2ccc(CN3CCN(C)CC3)cc2)cc1Nc1nc(-c2cccnc2)cs1 [Masitinib (mesylate)],100%
14,Cc1cc(C2CCCCC2)n(O)c(=O)c1 [Ciclopirox],99.3%
15,CC1=C(/C=C/C(C)=C/C=C/C(C)=C/C(=O)Nc2ccc(O)cc2)C(C)(C)CCC1 [Fenretinide],100%
16,COc1cc(NC(C)CCCN)c2ncccc2c1 (configuration not stated) [Primaquine (Diphosphate)],91.2%

row,Structure (SMILES),growth reduction
1,CSc1ccc(OCc2ncc([N+](=O)[O-])n2C)cc1 [Fexinidazole],98.5%
2,CCCCc1oc2ccc(NS(C)(=O)=O)cc2c1C(=O)c1ccc(OCCCN(CCCC)CCCC)cc1 [Dronedarone (Hydrochloride)],92.6%
3,CN1CCN(c2ccc3nc(-c4c(N)c5c(F)cccc5[nH]c4=O)[nH]c3c2)CC1 [Dovitinib (lactate)],96%
4,C[C@@H](NCCCc1cccc(C(F)(F)F)c1)c1cccc2ccccc12 [Cinacalcet (hydrochloride)],100%
5,NC(=O)C1=C(O)[C@@]2(O)C(=O)C3=C(O)c4c(O)cccc4C[C@H]3C[C@H]2CC1=O [Incyclinide],100%
6,COc1ccc(C(=O)NC2(C(=O)O)Cc3ccccc3C2)cc1OCCc1cccc(C)c1,90.3%
7,CC/C(=C(\c1ccccc1)c1ccc(OCCN(C)C)cc1)c1ccccc1 [Tamoxifen (Citrate)],100%
8,Clc1ccc(COC(Cn2ccnc2)c2ccc(Cl)cc2Cl)cc1 (configuration not stated) [Econazole (nitrate)],100%
9,CC1(C)S[C@@H]2[C@H](NC(=O)[C@H](N)c3ccccc3)C(=O)N2[C@H]1C(=O)OCOC(=O)[C@@H]1N2C(=O)C[C@H]2S(=O)(=O)C1(C)C [Sultamicillin (tosylate)],100%
10,"CC(C)(C)NCC(O)COc1ccccc1C1CCCC1 (single isomer, unassigned; (+)) [(+)-Penbutolol]",91%
11,CCCCN(CCCC)CCC(O)c1cc2c(Cl)cc(Cl)cc2c2cc(C(F)(F)F)ccc12 (configuration not stated) [Halofantrine hydrochloride],100%
12,CC(=O)Oc1cccc2c1C(=O)c1c(OC(C)=O)cc(C(=O)O)cc1C2=O [Diacerein],93.4%
13,Cc1nc2c([nH]1)-c1ccccc1N(C(=O)c1ccc(NC(=O)c3ccccc3-c3ccccc3)cc1)CC2 [Conivaptan (hydrochloride)],90.4%
14,Clc1ccccc1C(c1ccccc1)(c1ccccc1)n1ccnc1 [Clotrimazole],100%
15,C=CC(=O)Nc1cc(Nc2nccc(-c3cn(C4CC4)c4ccccc34)n2)c(OC)cc1N(C)CCN(C)C [Almonertinib (hydrochloride)],100%
16,CN(C)CCOc1ccc(/C(=C(/CCCl)c2ccccc2)c2ccccc2)cc1 [Toremifene (citrate)],100%
